According to PubChem BioAssay (NCI):
Compounds without any hit were thinned out: in the full panel of roughly 83,000, 20% have a hit.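 Interpretation: 100, growth as untreated; towards 0, rising growth inhibition; 0, no net growth; 0 to -100, cell death. Compounds scoring below 10 were considered active.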 Calls of active or inactive are those of the source.

What was measured:
Assay in all cases: NCI-60 one-dose screen, 48 h (100 = growth as untreated, 0 = no growth, -100 = all killed)
Conditions in all cases: 10 µM unless noted
SK-MEL-2 melanoma = system: SK-MEL-2 melanoma
SN12C renal = system: SN12C renal
UO-31 renal = system: UO-31 renal
TK-10 renal = system: TK-10 renal
ACHN renal = system: ACHN renal
CAKI-1 renal = system: CAKI-1 renal
A498 renal = system: A498 renal
MOLT-4 leukemia = system: MOLT-4 leukemia
SR leukemia = system: SR leukemia
RPMI-8226 leukemia = system: RPMI-8226 leukemia
OVCAR-8 ovarian = system: OVCAR-8 ovarian
OVCAR-5 ovarian = system: OVCAR-5 ovarian
OVCAR-4 ovarian = system: OVCAR-4 ovarian
SK-OV-3 ovarian = system: SK-OV-3 ovarian
IGROV1 ovarian = system: IGROV1 ovarian
OVCAR-3 ovarian = system: OVCAR-3 ovarian
HS 578T breast = system: HS 578T breast
NCI/ADR-RES ovarian = system: NCI/ADR-RES ovarian
EKVX NSCLC = system: EKVX NSCLC
CCRF-CEM leukemia = system: CCRF-CEM leukemia

Measured: growth

N#Cc1c(NC(=O)c2cccs2)[n+]([O-])c2ccc(Cl)cc2[n+]1[O-]
active: IGROV1 ovarian -19.9%
inactive: SK-MEL-2 melanoma 59.3% | SN12C renal 99.8% | UO-31 renal 98.6% | TK-10 renal 118% | ACHN renal 99.5% | CAKI-1 renal 73% | A498 renal 41.4% | MOLT-4 leukemia 97.3% | SR leukemia 109% | RPMI-8226 leukemia 104% | OVCAR-8 ovarian 108% | OVCAR-5 ovarian 114% | OVCAR-4 ovarian 94.8% | SK-OV-3 ovarian 94% | OVCAR-3 ovarian 81.5% | HS 578T breast 56.9% | NCI/ADR-RES ovarian 99.2%

O=C1Nc2ccccc2C2c3cccn3-c3ccccc3N12 (centres undefined)
inactive: SK-MEL-2 melanoma 52% | EKVX NSCLC 81.8% | SN12C renal 90.3% | UO-31 renal 70.4% | TK-10 renal 73.1% | ACHN renal 94.8% | CAKI-1 renal 80.8% | CCRF-CEM leukemia 80.9% | MOLT-4 leukemia 77.5% | SR leukemia 49.5% | OVCAR-8 ovarian 86.9% | OVCAR-5 ovarian 96.6% | OVCAR-4 ovarian 84.2% | SK-OV-3 ovarian 84.6% | IGROV1 ovarian 74.1% | OVCAR-3 ovarian 74.1% | HS 578T breast 78.3% | NCI/ADR-RES ovarian 42.7%

C[Se]C(=O)CC1=C2C=C(F)C=CC2/C(=C\c2ccc(S(C)=O)cc2)C1C (centres undefined)
inactive: SK-MEL-2 melanoma 17.3% | UO-31 renal 18% | ACHN renal 11% | CCRF-CEM leukemia 10.6% | SR leukemia 22.5% | OVCAR-5 ovarian 17.6% | OVCAR-4 ovarian 26.7% | IGROV1 ovarian 21.3%
active: SN12C renal -51.6% | TK-10 renal -19.2% | CAKI-1 renal -20.9% | A498 renal -64.8% | MOLT-4 leukemia 6.51% | RPMI-8226 leukemia -23.9% | OVCAR-8 ovarian -66.1% | SK-OV-3 ovarian 6.54% | OVCAR-3 ovarian -7.75% | HS 578T breast 2.31% | NCI/ADR-RES ovarian 2.59%

O=C1NC(=C(Cl)Cl)/C(=N/S(=O)(=O)NCCc2c[nH]c3ccccc23)N1
inactive: SK-MEL-2 melanoma 46.2% | SN12C renal 35.2% | UO-31 renal 71.6% | TK-10 renal 109% | ACHN renal 88.4% | CAKI-1 renal 83.7% | A498 renal 71.5% | MOLT-4 leukemia 18% | SR leukemia 53.3% | RPMI-8226 leukemia 14.8% | OVCAR-8 ovarian 92.9% | OVCAR-5 ovarian 48.3% | OVCAR-4 ovarian 58.6% | SK-OV-3 ovarian 62.2% | IGROV1 ovarian 98.7% | HS 578T breast 27.3% | NCI/ADR-RES ovarian 67.9%
active: CCRF-CEM leukemia 7.47% | OVCAR-3 ovarian -25.8%

O=C(CN1C(=O)/C(=C/c2ccco2)SC1=S)NCCc1c[nH]c2ccc(F)cc12
inactive: SK-MEL-2 melanoma 119% | SN12C renal 97.6% | UO-31 renal 70.8% | TK-10 renal 105% | ACHN renal 101% | CAKI-1 renal 81.8% | A498 renal 94.5% | CCRF-CEM leukemia 97.1% | MOLT-4 leukemia 97.7% | SR leukemia 111% | RPMI-8226 leukemia 97.8% | OVCAR-8 ovarian 105% | OVCAR-5 ovarian 105% | OVCAR-4 ovarian 99.7% | SK-OV-3 ovarian 93.7% | IGROV1 ovarian 104% | OVCAR-3 ovarian 110% | HS 578T breast 95.9% | NCI/ADR-RES ovarian 99.1%

CCCCc1oc2ccccc2c1C(=O)c1ccc(O)cc1
inactive: SK-MEL-2 melanoma 99.8% | SN12C renal 71.2% | UO-31 renal 78.3% | TK-10 renal 101% | ACHN renal 88.8% | CAKI-1 renal 68.4% | A498 renal 90.9% | CCRF-CEM leukemia 51.9% | MOLT-4 leukemia 59.7% | SR leukemia 31% | RPMI-8226 leukemia 42.5% | OVCAR-8 ovarian 82.2% | OVCAR-5 ovarian 84.3% | OVCAR-4 ovarian 68.2% | SK-OV-3 ovarian 94.4% | IGROV1 ovarian 79.6% | OVCAR-3 ovarian 94.3% | HS 578T breast 83.2% | NCI/ADR-RES ovarian 76.1%

O=C1NC(=O)c2c1c1c3ccccc3[nH]c1c1oc3ccc(F)cc3c21
inactive: SK-MEL-2 melanoma 89.4% | EKVX NSCLC 56.4% | SN12C renal 74.6% | UO-31 renal 25% | TK-10 renal 70.6% | ACHN renal 43.2% | CAKI-1 renal 41.2% | CCRF-CEM leukemia 73.6% | MOLT-4 leukemia 76.2% | SR leukemia 31.5% | OVCAR-8 ovarian 91.6% | OVCAR-5 ovarian 84.1% | OVCAR-4 ovarian 57.8% | SK-OV-3 ovarian 84% | IGROV1 ovarian 21.1% | OVCAR-3 ovarian 83.1% | HS 578T breast 82.2% | NCI/ADR-RES ovarian 79.1%

O=P(O)(O)OCC1OC(n2cnc3c(NCc4ccccc4)ncnc32)C(O)C1O (centres undefined)
active: ACHN renal 8.81% | A498 renal -11.5% | CCRF-CEM leukemia 2.68% | SK-OV-3 ovarian 9.33% | IGROV1 ovarian 1.31% | OVCAR-3 ovarian -66.7%
inactive: SK-MEL-2 melanoma 85.2% | SN12C renal 19.7% | UO-31 renal 41.2% | TK-10 renal 10.9% | CAKI-1 renal 11% | MOLT-4 leukemia 21.7% | SR leukemia 41.7% | RPMI-8226 leukemia 29.5% | OVCAR-8 ovarian 11.5% | OVCAR-5 ovarian 57.7% | OVCAR-4 ovarian 25.5% | HS 578T breast 28.2% | NCI/ADR-RES ovarian 29.7%

CCN1C(=O)N(CC)C2C1NN=c1s/c(=C\c3cc4ccccc4[nH]3)c(=O)n12 (centres undefined)
inactive: SK-MEL-2 melanoma 23.1% | SN12C renal 11.2% | UO-31 renal 18.7% | TK-10 renal 59.6% | ACHN renal 11.7% | MOLT-4 leukemia 11.1% | SR leukemia 22.8% | OVCAR-5 ovarian 33.9% | OVCAR-4 ovarian 32.9% | SK-OV-3 ovarian 31.7% | IGROV1 ovarian 12.1% | OVCAR-3 ovarian 11.7% | HS 578T breast 13.8%
active: CAKI-1 renal 7.63% | A498 renal 2.17% | CCRF-CEM leukemia -8.2% | RPMI-8226 leukemia -32.1% | OVCAR-8 ovarian -14.2% | NCI/ADR-RES ovarian 3.61%

COc1ccc2c(O)c(/C=C3\N=Nc4ccccc43)oc2c1C[C@H]1CCNC[C@H]1F
inactive: SK-MEL-2 melanoma 83.1% | SN12C renal 45.2% | UO-31 renal 45.3% | TK-10 renal 65.4% | ACHN renal 42.8% | CAKI-1 renal 31% | A498 renal 39.9% | CCRF-CEM leukemia 47.9% | MOLT-4 leukemia 24.2% | RPMI-8226 leukemia 60.4% | OVCAR-8 ovarian 61% | OVCAR-5 ovarian 35.4% | OVCAR-4 ovarian 57.6% | SK-OV-3 ovarian 69% | IGROV1 ovarian 62.7% | OVCAR-3 ovarian 66.4% | HS 578T breast 54.7% | NCI/ADR-RES ovarian 82.4%
active: SR leukemia -23.4%

CCCCCCCCn1ccc2cc(NC(=O)Cn3cc(CN4CCCCCC4)nn3)ccc21
active: SK-MEL-2 melanoma -66.6% | UO-31 renal -87.6% | ACHN renal -36% | CAKI-1 renal -39.9% | CCRF-CEM leukemia 1.06% | MOLT-4 leukemia -27.5% | SR leukemia -13.1% | RPMI-8226 leukemia -9.08%
inactive: SN12C renal 23% | TK-10 renal 71.4% | A498 renal 88.9% | OVCAR-8 ovarian 30% | OVCAR-5 ovarian 35.6% | OVCAR-4 ovarian 51% | SK-OV-3 ovarian 97.6% | IGROV1 ovarian 52.2% | OVCAR-3 ovarian 10.1% | HS 578T breast 65.7% | NCI/ADR-RES ovarian 55.1%

CC/C(Cc1ccccc1)=C(\c1ccc(OCCN2CCCCCC2)cc1)c1ccc(OC(=O)NCc2ccccc2)cc1
active: SR leukemia -21.1%
inactive: SK-MEL-2 melanoma 98.9% | EKVX NSCLC 69.5% | SN12C renal 66% | UO-31 renal 59.2% | TK-10 renal 91.6% | ACHN renal 95% | CAKI-1 renal 93.8% | MOLT-4 leukemia 42.6% | RPMI-8226 leukemia 30.8% | OVCAR-8 ovarian 58.9% | OVCAR-5 ovarian 80.9% | OVCAR-4 ovarian 57% | SK-OV-3 ovarian 88.6% | IGROV1 ovarian 63.5% | OVCAR-3 ovarian 89.8% | HS 578T breast 78.6% | NCI/ADR-RES ovarian 74%

CCOC(=O)C(=Cc1cccc(C#N)c1)C(=O)OCC
inactive: SK-MEL-2 melanoma 59.9% | SN12C renal 79.8% | UO-31 renal 54.3% | TK-10 renal 35.9% | ACHN renal 23.7% | CAKI-1 renal 79.9% | A498 renal 122% | CCRF-CEM leukemia 28.5% | MOLT-4 leukemia 50% | RPMI-8226 leukemia 15.1% | OVCAR-8 ovarian 71.6% | OVCAR-5 ovarian 60.1% | OVCAR-4 ovarian 88.2% | SK-OV-3 ovarian 91.3% | IGROV1 ovarian 59.8% | OVCAR-3 ovarian 61.2% | HS 578T breast 93.9% | NCI/ADR-RES ovarian 47.6%
active: SR leukemia 7.73%

Cc1[nH]c(C(=O)Nc2ccc(C(N)=O)cc2NC(C)C)c(Cl)c1Cl
inactive: SK-MEL-2 melanoma 101% | SN12C renal 105% | UO-31 renal 66% | TK-10 renal 120% | ACHN renal 96.5% | CAKI-1 renal 94.1% | A498 renal 69.7% | CCRF-CEM leukemia 94.2% | MOLT-4 leukemia 86% | SR leukemia 103% | OVCAR-8 ovarian 92.4% | OVCAR-5 ovarian 104% | OVCAR-4 ovarian 92.4% | SK-OV-3 ovarian 113% | IGROV1 ovarian 85.1% | OVCAR-3 ovarian 96.3% | NCI/ADR-RES ovarian 88.2%

CCN(CC)CCN(CCN(CC)CC)c1ccccc1
inactive: SK-MEL-2 melanoma 106% | SN12C renal 78.5% | UO-31 renal 66.4% | TK-10 renal 102% | ACHN renal 95.7% | CAKI-1 renal 86.6% | A498 renal 94.5% | CCRF-CEM leukemia 93.3% | MOLT-4 leukemia 89.8% | SR leukemia 111% | RPMI-8226 leukemia 103% | OVCAR-8 ovarian 91.4% | OVCAR-5 ovarian 94.3% | OVCAR-4 ovarian 101% | SK-OV-3 ovarian 92.7% | IGROV1 ovarian 90% | OVCAR-3 ovarian 109% | HS 578T breast 89.2% | NCI/ADR-RES ovarian 100%
